# Measured values from PubChem BioAssay (NCI).
# The panel holds about 83,000 compounds, 20% with a hit somewhere; the sample as a whole holds those more often.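 48-hour exposure, single concentration, 96-well plates; percent growth endpoint where 0 means no net growth. Active: below 10.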 Activity calls are given as the source filed them.
# System: CAKI-1 renal
# Experiment: NCI-60 one-dose screen, 48 h (100 = growth as untreated, 0 = no growth, -100 = all killed)
# Conditions: 10 µM unless noted
row,Compound,growth
1,N#Cc1c(NC(=O)c2ccc([N+](=O)[O-])o2)[n+]([O-])c2cc(F)c(F)cc2[n+]1[O-],113% (inactive)
2,CC(C)(C)OC(=O)N1C/C(=C\c2cccs2)C(=O)/C(=C/c2cccs2)C1,67.2% (inactive)
3,CC(Cc1nnc(SCC(=O)Nc2ccc(I)cc2)n1N)c1ccccc1 (stereo not drawn),104% (inactive)
4,COC(=O)CC/C(C)=N\Nc1ccc([N+](=O)[O-])cc1,41.4% (inactive)
5,COc1ccccc1OCC(=O)Nc1sc2c(c1C(N)=O)CCC2,63.7% (inactive)
6,CC(=O)N1Cc2ccccc2C(C)Cc2cc(Cl)ccc21 (stereo not drawn),90% (inactive)
7,COc1ccc(/C(=N/O)c2cc(OC)c(OC)c(OC)c2)c(OC)c1N,23.9% (inactive)
8,CC(C)CCC[C@@H](C)[C@H]1CC[C@H]2[C@@H]3CC[C@H]4C/C(=N/O)CC[C@]4(C)[C@H]3CC[C@]12C,96.7% (inactive)
9,C/C(=N\NC(=O)CC#N)c1cc2cc(Cl)ccc2o1,89.2% (inactive)
10,CCC#CC[C@H]1C/C=C2/C(=O)C=C[C@@H]2C/C=C\CCCC(=O)O1,18.2% (inactive)
11,Cc1cc(C(=O)O)c(N)c(C)n1,92.3% (inactive)
12,CCCCCCOc1ccc(C2(Cl)c3ccccc3N(C)c3ccccc32)cc1,61.7% (inactive)
13,CC(C)N(Cc1ccc(CN(C(=O)CCl)C(C)C)cc1)C(=O)CCl,33.6% (inactive)
14,COc1cc(-n2nc(C(=O)Nc3ccc(C(=O)O)cc3)nc2-c2ccccc2)cc(OC)c1OC,52.2% (inactive)
15,NC(=O)NNC(=O)c1ccccc1,92.5% (inactive)
16,CC1Cc2c(N(C)C)ncnc2N(C)c2ccc(O)cc21 (stereo not drawn),70.7% (inactive)
17,O=S(=O)(NCCCNc1cc(-c2cn(-c3ccccc3)nc2-c2cccc(O)c2)ccn1)c1ccc(C(F)(F)F)cc1,34.7% (inactive)
18,Cc1ccc(S(=O)(=O)N2CCC(C(=O)Nc3ccc(F)cc3F)CC2)cc1,97.8% (inactive)
19,COc1ccc2c(c1)NC(=O)CN2c1nc(NC2CC2)nc2ccccc12,32.9% (inactive)

row,Compound,growth
1,C=C1C(=O)O[C@H]2[C@H]1CC/C(COC(=O)NCCc1cccc(OC)c1)=C\CC[C@@]1(C)O[C@@H]21,8.84% (active)
2,COc1cc(-c2csc(NC(=O)c3cc(C(F)(F)F)cc(C(F)(F)F)c3)n2)cc(OC)c1OC,43.2% (inactive)
3,Clc1nc(Cl)c2ncn(C/C=C/Cn3cnc4c(Cl)nc(Cl)nc43)c2n1,-60% (active)
4,Cc1ccc2c(c1)C(C)Cc1c(ncnc1-n1cnc3ccccc31)N2C (stereo not drawn),24.6% (inactive)
5,CCN(CC)S(=O)(=O)c1ccc2[nH]c(=O)cc(C(=O)Nc3ccc(OC)cc3OC)c2c1,120% (inactive)
6,COC(=O)CCCCCN=Cc1c(O)c(O)c(C(C)C)c2cc(C)c(-c3c(C)cc4c(C(C)C)c(O)c(O)c(C=NCCCCCC(=O)OC)c4c3O)c(O)c12,55.6% (inactive)
7,CCC(=O)Oc1ccc2c(c1)CC[C@@H]1[C@@H]2CC[C@]2(C)C[C@H](OC(=O)CC)C[C@@H]12,64.8% (inactive)
8,C=C1C(=O)O[C@H]2[C@H]1CC/C(COC(=O)NCc1cc(OC)cc(OC)c1)=C\CC[C@@]1(C)O[C@@H]21,-15.1% (active)
9,O=C(Nc1ccc(I)cc1)c1cc([N+](=O)[O-])ccc1O,30.9% (inactive)
10,O=C(CNC(=O)c1cccc2ccccc12)Nc1ccccc1Oc1ccccc1,31.6% (inactive)
11,O=C(/C=C/CN1CCOCC1)Nc1cc2c(Nc3ccc(F)c(Cl)c3F)ncnc2cc1OCCOC(F)F,15.9% (inactive)
12,O=C(NCCc1c[nH]c2ccccc12)C1Cc2ccccc2CN1C(=O)c1ccco1 (stereo not drawn),107% (inactive)
13,Nc1cc2c(cc1N)-c1cc(N)c(N)cc1C2,93.8% (inactive)
14,COc1ccc(/C(=N\O)c2cc(OC)c(OC)c(OC)c2)c(OC)c1N,28.1% (inactive)
15,CCC(c1ccc(OC)cc1)C(CC)c1ccc(O)c(CN2CCCC2)c1 (stereo not drawn),32.6% (inactive)
16,CC(C)(C)c1cc(-c2nc3ccc(N4CCN(CCO)CC4)cc3[nH]2)cc(C(C)(C)C)c1O,63.2% (inactive)
17,OCc1c(-c2ccccc2)nc2sccn12,96.6% (inactive)
18,O=C(OCCCCOC(=O)n1cnc2ccccc21)n1cnc2ccccc21,93.2% (inactive)
19,OC1CC2c3ccccc3C1c1ccccc12 (stereo not drawn),94.5% (inactive)
